In PubChem BioAssay (NCATS):
The source made the active and inactive calls. Calls follow the shape of the dose curve; as a rule, active = well fitted curve in the direction sought with a large enough effect; inconclusive = small, poorly fitted or top-dose-only effect, or another doubt; inactive = no such curve, though single readings can be large; an effect the other way counts as inactive or inconclusive.

Assay: Cellular Toxicity (caspase-3) HUV-EC-C (AID 656)
Conditions: HUV-EC-C cells, caspase-3 activation (apoptosis), vehicle = 0, 100 µM tamoxifen = 100%; series mostly up to 92.2 µM
How it was run: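 Luminescent Caspase-Glo 3/7 readout after 16 h, 37 °C compound exposure of HUV-EC-C endothelial cells, 1000 per well, complete medium. AC50 derived by Hill fitting, with DMSO as baseline and 100 uM tamoxifen as full activation.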

| Structure (SMILES) | outcome |
| --- | --- |
| Cn1cnc([N+](=O)[O-])c1Sc1ncnc2nc[nH]c12 | inactive |
| NS(=O)(=O)c1cc2c(cc1Cl)NC=NS2(=O)=O | inactive |
| CC(=O)Oc1ccccc1C(=O)O | inactive |
| CCCC(CCC)C(=O)O | inactive |
| O=c1[nH]cnc2[nH]ncc12 | inactive |
| NC(=O)c1cnccn1 | inactive |
| NC(N)=NC(=O)c1nc(Cl)c(N)nc1N | inactive |

Assay: Cellular Toxicity (caspase-3) SHSY5Y (AID 657)
Conditions: SH-SY5Y caspase-3 activation, DMSO zero, 10 µM staurosporine = 100%; series mostly up to 91.7 µM
How it was run: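 Luminescent Caspase-Glo 3/7 read-out, 1 hr room temperature, follows 16 hours of compound treatment of SH-SY5Y cells at 37 °C. Normalization: DMSO basal, 10 uM staurosporine as 100%; AC50 values from Hill-equation concentration-response fits.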

| Structure (SMILES) | outcome |
| --- | --- |
| Cn1cnc([N+](=O)[O-])c1Sc1ncnc2nc[nH]c12 | inactive |
| NS(=O)(=O)c1cc2c(cc1Cl)NC=NS2(=O)=O | inactive |
| CC(=O)Oc1ccccc1C(=O)O | inactive |
| CCCC(CCC)C(=O)O | inactive |
| O=c1[nH]cnc2[nH]ncc12 | inactive |
| NC(=O)c1cnccn1 | inactive |
| NC(N)=NC(=O)c1nc(Cl)c(N)nc1N | inactive |

Assay: Cellular Toxicity (caspase-3) BJ (AID 658)
Conditions: BJ fibroblasts, luminescence, normalized: DMSO 0%, staurosporine 100%; series mostly up to 91.7 µM
How it was run: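 Readout: Caspase-Glo 3/7 luminescence increase in BJ cells after 16 hr treatment at 37 °C. Staurosporine and tamoxifen served as positive controls; AC50 values came from Hill modelling of data normalized to DMSO and 10 uM staurosporine.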

| Structure (SMILES) | outcome |
| --- | --- |
| Cn1cnc([N+](=O)[O-])c1Sc1ncnc2nc[nH]c12 | inactive |
| NS(=O)(=O)c1cc2c(cc1Cl)NC=NS2(=O)=O | inactive |
| CC(=O)Oc1ccccc1C(=O)O | inactive |
| CCCC(CCC)C(=O)O | inactive |
| O=c1[nH]cnc2[nH]ncc12 | inactive |
| NC(=O)c1cnccn1 | inactive |
| NC(N)=NC(=O)c1nc(Cl)c(N)nc1N | inactive |

Assay: Cellular Toxicity (caspase-3) MRC-5 (AID 659)
Conditions: MRC-5 cells, luminescence, normalized: DMSO 0%, 10 µM staurosporine 100%; series mostly up to 91.7 µM
How it was run: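 Concentration-dependent caspase 3/7 activation is measured in human normal lung fibroblasts (MRC-5) following 16-hour treatment. AC50 values come from standard Hill-equation modeling of luminescence normalized to DMSO and 10 uM staurosporine.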

| Structure (SMILES) | outcome |
| --- | --- |
| Cn1cnc([N+](=O)[O-])c1Sc1ncnc2nc[nH]c12 | inactive |
| NS(=O)(=O)c1cc2c(cc1Cl)NC=NS2(=O)=O | inactive |
| CC(=O)Oc1ccccc1C(=O)O | inactive |
| CCCC(CCC)C(=O)O | inactive |
| O=c1[nH]cnc2[nH]ncc12 | inactive |
| NC(=O)c1cnccn1 | inactive |
| NC(N)=NC(=O)c1nc(Cl)c(N)nc1N | inactive |

Assay: Cellular Toxicity (caspase-3) Mesangial (AID 660);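 also: combined caspase 3 and 7 activity read by Caspase-Glo luminescence; cells exposed to compound for 16 h before the caspase read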
Conditions: mesangial cells, normalized: DMSO 0%, 100 µM tamoxifen 100%; series mostly up to 91.7 µM
How it was run: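 Mesangial cells, 1000/well, 5 h settle at 37 °C; compound 16 h, 37 °C; Caspase-Glo 3/7 reagent 20 min RT; luminescence. Norm.: DMSO = 0%, tamoxifen 100 uM = 100%. AC50, Hill fit.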

| Structure (SMILES) | outcome |
| --- | --- |
| Cn1cnc([N+](=O)[O-])c1Sc1ncnc2nc[nH]c12 | inactive |
| NS(=O)(=O)c1cc2c(cc1Cl)NC=NS2(=O)=O | inactive |
| CC(=O)Oc1ccccc1C(=O)O | inactive |
| CCCC(CCC)C(=O)O | inactive |
| O=c1[nH]cnc2[nH]ncc12 | inactive |
| NC(=O)c1cnccn1 | inactive |
| NC(N)=NC(=O)c1nc(Cl)c(N)nc1N | inactive |

Assay: Cellular Toxicity (caspase-3) SK-N-SH (AID 661)
Conditions: SK-N-SH caspase-3 activation, qHTS, DMSO as zero, staurosporine as full; series mostly up to 91.7 µM
How it was run: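 Human neuroblastoma SK-N-SH, 1500 cells/well, 5 hr pre-incubation, then compound 16 hr, 37 °C. Caspase-Glo 3/7 reagent, 1 hr RT, luminescence. Norm. to DMSO/10 uM staurosporine; Hill-fit AC50.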

| Structure (SMILES) | outcome |
| --- | --- |
| Cn1cnc([N+](=O)[O-])c1Sc1ncnc2nc[nH]c12 | inactive |
| NS(=O)(=O)c1cc2c(cc1Cl)NC=NS2(=O)=O | inactive |
| CC(=O)Oc1ccccc1C(=O)O | inactive |
| CCCC(CCC)C(=O)O | inactive |
| O=c1[nH]cnc2[nH]ncc12 | inactive |
| NC(=O)c1cnccn1 | inactive |
| NC(N)=NC(=O)c1nc(Cl)c(N)nc1N | inactive |
